The whole screen tested about 2,400 compounds, of which about 180 (7.5%) were called active. Many of the other results were omitted from the sample, so actives are more common in it than they were. Unmarked numbers belong to inactive results.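 Rule for the calls: active = readout below zero, meaning a drop past 3 SD under the dofetilide-free negative control mean; inactive = the rest.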

The target of this test is Potassium voltage-gated channel subfamily KQT member 2 (Rattus norvegicus) (UniProt O88943). The test can be described thus: rat KCNQ2 channel inhibition by compounds alone, confirmation, counter-screen for hERG block protector project, cell-based, CHO, FluxOR thallium flux (AID 1946). The settings on record: CHO-KCNQ2 cells, FluxOR thallium flux fluorescence; at 10 µM; active compounds read low; zero marks the 3-SD hit cutoff. On the technique in general: Counterscreens check selectivity or assay interference.
Potassium voltage-gated channel subfamily KQT member 2 (Rattus norvegicus), sequence (O88943 whole entry, looked up): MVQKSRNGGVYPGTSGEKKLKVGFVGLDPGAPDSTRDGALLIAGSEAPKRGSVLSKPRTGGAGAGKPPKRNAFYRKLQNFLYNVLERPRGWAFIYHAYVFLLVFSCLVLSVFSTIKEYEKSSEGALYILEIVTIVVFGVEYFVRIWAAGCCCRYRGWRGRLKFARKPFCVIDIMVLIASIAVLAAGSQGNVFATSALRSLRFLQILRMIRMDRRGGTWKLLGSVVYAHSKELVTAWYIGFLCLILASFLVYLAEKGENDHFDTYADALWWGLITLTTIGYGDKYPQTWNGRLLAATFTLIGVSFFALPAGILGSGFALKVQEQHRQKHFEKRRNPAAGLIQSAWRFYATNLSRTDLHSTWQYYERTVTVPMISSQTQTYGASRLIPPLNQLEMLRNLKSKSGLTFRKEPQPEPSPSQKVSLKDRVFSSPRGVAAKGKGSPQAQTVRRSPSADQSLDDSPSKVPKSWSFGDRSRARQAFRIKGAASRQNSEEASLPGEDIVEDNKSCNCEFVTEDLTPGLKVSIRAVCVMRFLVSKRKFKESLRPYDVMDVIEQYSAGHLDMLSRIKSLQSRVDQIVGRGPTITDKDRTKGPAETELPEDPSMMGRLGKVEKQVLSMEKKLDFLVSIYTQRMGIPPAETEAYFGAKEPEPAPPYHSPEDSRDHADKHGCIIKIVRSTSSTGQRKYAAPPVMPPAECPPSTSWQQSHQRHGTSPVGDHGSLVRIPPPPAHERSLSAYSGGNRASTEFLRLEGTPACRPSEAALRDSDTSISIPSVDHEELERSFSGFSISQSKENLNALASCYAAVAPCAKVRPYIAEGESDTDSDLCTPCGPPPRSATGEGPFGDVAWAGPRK
With `CC(C)(C)c1ccc(/C=C/C(=O)N2CCCCC2)cc1`, the activity change vs negative control was 32.8%.

Take `CCCCCC/C(C)=C1/SC(=S)NC1=O`: the activity change vs negative control is 94.1%. For `Fc1cccc2sc(Nc3nc4c(F)cccc4s3)nc12` the value was 30.2%. With `CC1CCN(c2ccc3c(c2)S(=O)(=O)c2ccccc2C3=O)CC1`, the activity change vs negative control is -10.9% (active). Regarding `O=C(Nc1nc(=O)c2ccccc2s1)c1ccc(Cl)cc1`, the activity change vs negative control was 23.9%.

With `Cc1cc(-c2csc3nc[nH]c(=S)c23)cc(C)c1C`, the activity change vs negative control is 55.1%. With `CN(C(=S)NC(=O)c1ccccc1)C1CCCCC1` the figure was 29.8%; with `CSc1ccc(S(=O)(=O)N2CCC(C(=O)Nc3ccccc3C(F)(F)F)CC2)cc1`, -0.2% (active).

In the case of `COc1ccc(-c2cc(=O)oc3cc(OCC(C)=O)ccc23)cc1`, the activity change vs negative control was -6.4% (active). For `COc1ccc(C(=O)NNC(=O)C(=O)Nc2cccc3ccccc23)cc1` the value was 80.5%. With `Cc1cccc(NC(=O)CN2C(=O)S/C(=C\c3cccn3-c3cccc(C(=O)O)c3)C2=O)c1` the figure was 5.2%; with `C=CCn1c(SCC(=O)NCC2CCCO2)nnc1-c1ccccc1` (stereo not given), 8.9%. On to `Cn1nnnc1SCC(=O)Nc1ccccn1`, for which the activity change vs negative control is 8.7%. In the case of `O=C(CN1CCCCCCC1)Nc1cccc(Cl)c1Cl`, the activity change vs negative control was -6.4% (active).

Consider `CC(NC(=O)NC1CCCCC1)c1ccccc1` (stereo not given), for which the activity change vs negative control was 57.6%. For `COc1cccc(OC)c1OCCOCCN1CCN(C)CC1`, the activity change vs negative control was 6.8%. For `CCC1(c2ccc(Cl)cc2)NC(=S)N(c2ccc(C)c(C)c2)N1` (stereo not given) the value was 124%; for `Cc1ccc(C(=O)NC(C)c2ccc(C)c(C)c2)s1` (stereo not given), 53.7%; for `c1ccc(Cn2ncc3c(N4CCN(C(c5ccccc5)c5ccccc5)CC4)ncnc32)cc1`, -7.5% (active). As to `COCCN(C(=O)CSc1nnc(C)n1Cc1ccccc1)c1c(N)n(CC(C)C)c(=O)[nH]c1=O`, the activity change vs negative control was 1.8%.

For the compound `c1ccc(-c2csc(Nc3ccc4c(c3)OCCO4)n2)cc1`, the activity change vs negative control is 1.2%.

On to `COc1ccc(OCC(=O)NNC(=O)C(=O)Nc2cc(OC)ccc2OC)cc1`, for which the activity change vs negative control was 38.9%.

In the case of `O=C(Nc1nnc(-c2ccccc2)o1)c1ccc(Cl)cc1`, the activity change vs negative control is 13.6%. For `CC1Cc2ccccc2N1C(=S)NC(=O)c1ccc(Cl)cc1Cl` (stereo not given) the value was 83.8%.

As for `CC(C)(C)C1(O)CC(C(F)(F)F)=NN1C(=O)Cc1ccc([N+](=O)[O-])cc1` (stereo not given), the activity change vs negative control was 10.6%. In the case of `C=CCn1c(=S)[nH]c2cc(-c3ccccc3)sc2c1=O`, the activity change vs negative control is 17.5%. Turning to `CCOc1ccc(CCNC(=O)Nc2ccccc2C)cc1OCC`, the activity change vs negative control was 13.5%. With `O=C(/C=C/c1ccccc1)Nc1ccc(S(=O)(=O)N2CCOCC2)cc1` the figure was 2%.

Regarding `O=C(Cn1c(=O)c2cccn2c2ccccc21)NCCc1ccc(Cl)cc1`, the activity change vs negative control is -3.5% (active). For the compound `O=c1c2cc(Cl)ccc2nc(-c2ccc(Cl)c(Cl)c2)n1O`, the activity change vs negative control is 150%.

With `O=C(NC(=S)Nc1ccccc1)c1cccs1`, the activity change vs negative control is 17.9%. For `O=C(NC(=S)N1CCN(c2ccccc2)CC1)c1ccccc1` the value was 33.2%. With `C/C(=N\NC(N)=S)c1cccnc1` the figure was -3.2% (active).

Regarding `CN(C)c1oc(-c2ccccc2)nc1C#N`, the activity change vs negative control was -1.7% (active).

For the compound `C=Cc1ccc(Cn2c(=O)n(CCCOC)c(=O)c3sccc32)cc1`, the activity change vs negative control is -5.9% (active). Take `COc1ccccc1NC(=O)C(=O)NNC(=O)c1ccco1`: the activity change vs negative control was 47.8%.

For the compound `Cc1ccc(C(=O)Sc2cccccc2=O)cc1`, the activity change vs negative control is 102%.

Consider `CCOC(=O)c1c(NC(=O)CN2CCN(C(=O)c3ccco3)CC2)sc2c1CCCC2`, for which the activity change vs negative control was 39%. `O=c1[nH]c(C(Cl)(Cl)Cl)nc2ccc3ccccc3c12`: the activity change vs negative control is 37%.

Turning to `Cc1ccc(/C=C/C(=O)C2C(=O)c3ccccc3C2=O)cc1`, the activity change vs negative control is 69.5%. For `Cc1cc(C)c(-c2cc(NC(=O)COC(=O)c3ccc(NC(=O)CC#N)cc3)n(-c3ccccc3)n2)cc1C`, the activity change vs negative control is 7.4%.

Consider `COc1ccc2c(c1)O[C@@H](c1cccc(C(F)(F)F)c1)[C@H](OC(=O)NCCc1ccc(OC)c(OC)c1)C2=O`, for which the activity change vs negative control is 20.4%.

In the case of `Cc1cc(OCc2ccc(C(=O)Nc3ccc(C(=O)O)cc3)o2)ccc1Cl`, the activity change vs negative control was 5.6%. With `O=c1[nH]c(N2CCN(c3ccccc3)CC2)nc2c1CCCC2` the figure was 12%. For `CN1C(=O)c2ccc(C(=O)NCc3ccccc3)cc2C1=O` the value was 10.5%.

The record behind these values is PubChem BioAssay AID1946 (Johns Hopkins Ion Channel Center, 2009).
